The entries come from a sample that favours hits as a whole.
CD40 NFkB inh: CD40 pathway inhibition in BL2 cells. BL2 NF-kB luciferase reporter, CD40L-induced, 4 h. inhibition, % at 10 µM. 83,000 compounds, 0.94% hits. AID 1053188;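 active = mean inhibition of at least 50% with a set share of replicates also reaching that level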;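 also: 0% = neutral control wells and 100% = IKK inhibitor VII at 50 µM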
* = called active by the depositor; [ ] = remark or other dose.

SMILES | CD40 NFkB inh
Cc1nn(C)cc1NC(=O)C[C@H]1CC[C@H]2[C@@H](COc3ccc(NC(=O)C4CCOCC4)cc3C(=O)N2C)O1 | -13[25 µM]
CC(C)NC(=O)N(C)C[C@@H]1Oc2ccc(N)cc2CC(=O)N(C)C[C@@H]1C | 0
O=C(Nc1ccccc1)N1CCCCN2[C@@H](CO)[C@@H](c3ccc(C#Cc4ccccc4)cc3)[C@@H]2C1 | 28
CC(=O)N(C)C[C@H]1Oc2ccc(N)cc2CC(=O)N(C)C[C@@H]1C | 3
O=C(Nc1ccc(-n2cnnn2)cc1)c1cn2ccccc2n1 | -55
C[C@@H](O)C#Cc1ccc([C@H]2[C@H]3CN(C(=O)c4ccncc4)CCCCN3[C@H]2CO)cc1 | -2[25 µM]
O=C1CC(=O)OC(c2ccc([N+](=O)[O-])cc2)O1 | 86*
N#CC(C#N)=C(N)/C(C#N)=C/c1cc(O)c(O)c(O)c1 | -18[25 µM]
CN1c2ccc(Br)cc2[C@@H]2[C@@H](CCN2C(=O)CN2CCOCC2)[C@@H]1CO | -3[25 µM]
CNC[C@@H]1Oc2ccc(N)cc2CC(=O)N(C)C[C@H]1C | 8
C/C=C/c1ccc([C@H]2[C@H](C#N)N(c3nc(-c4ccccc4)cs3)[C@H]2CO)cc1 | 19[25 µM]
COC(=O)c1cc(-c2ccc(C)o2)nc2ccccc12 | -37
CC(C)[C@@H]1C/C=C\C[C@@H](c2ccc(F)cc2)NC(=O)[C@H](C)CC(=O)N1 | -3[25 µM]
O=C1OC(OC(=O)c2cccnc2Nc2cccc(C(F)(F)F)c2)c2ccccc21 (stereo not drawn) | 85*[25 µM]
CC(C)C1CC(N(C)C)=CC(=S)N1 (stereo not drawn) | 30*
C[C@H]1CN([C@@H](C)CO)C(=O)c2ccccc2-c2ccccc2CO[C@H]1CN(C)Cc1ccccc1C(F)(F)F | 33[25 µM]
COc1cccc(-c2cc3nc4c(c(NCC(C)(C)CN(C)C)n3n2)CCCC4)c1 | 63*
COc1ccc([C@@H]2C/C=C\C[C@H](c3ccc4c(c3)OCO4)NC(=O)CCC(=O)N2)c(OC)c1 | 7[25 µM]
CCC(=O)N1[C@H](CN(C)C(C)=O)[C@H](c2ccc(-c3cccc(F)c3)cc2)[C@@H]1CO | 8
C[C@@H]1CCCCO[C@H](CN(C)CC2CCCCC2)[C@H](C)CN([C@@H](C)CO)C(=O)c2cc(NC(=O)Nc3ccc(C(F)(F)F)cc3)ccc2O1 | 55*[25 µM]
CC[n+]1c(C)sc2cc(C)ccc21 | 56*
N#C[C@H]1N[C@@H](CO)[C@H]1c1ccccc1 | -2
CCC(=O)NC(c1ccccc1OC)c1ccc2cccnc2c1O (stereo not drawn) | 88*
COc1cc(/C=N/n2cnnc2)ccc1OC(=O)c1ccncc1 | 65*
CSc1ncc(Cl)c(C(=O)Nc2cccc3ccccc23)n1 | 2
SMILES | CD40 NFkB inh
C[C@@H]1CN([C@@H](C)CO)C(=O)c2c(c3ccccc3n2C)-c2ccccc2CO[C@@H]1CN(C)Cc1ccccc1C(F)(F)F | 62*[25 µM]
CCC1(O)CC2CN(CCc3c([nH]c4ccccc34)C(C(=O)OC)(c3cc4c(cc3OC)N(C)C3C(O)(C(=O)OC)C(C(=O)OC)C5(CC)C=CCN6CCC43C65)C2)C1 (stereo not drawn) | 15[25 µM]
CCCNC(=O)N1CC2(C1)CN(C(=O)Nc1ccc(F)cc1)[C@@H](CO)c1[nH]c3cc(OC)ccc3c12 | -10[25 µM]
COc1cc(C(=O)O[C@H]2CC(C)=CC[C@@]3(C)CC[C@@](O)(C(C)C)[C@H]23)ccc1O | 52*
C[C@@H]1CN([C@@H](C)CO)C(=O)c2c(c3ccccc3n2C)-c2ccccc2CO[C@H]1CN(C)C(=O)Nc1cccc(Cl)c1Cl | 41[25 µM]
N#Cc1ccc(-c2ccc3c(c2)[C@@H]2[C@@H](CCN2C(=O)c2ccc4c(c2)OCO4)[C@H](CO)N3)cc1 | 3[25 µM]
O=C(C1CCCC1)N1CC(=O)N2[C@H](CO)[C@@H](c3ccc(C#Cc4cccc(F)c4)cc3)[C@@H]2C1 | 8
O=C(Nc1ccccc1)c1cn2ccccc2n1 | 69*
O=C(C1CCCC1)N1CC(=O)N2[C@H](CO)[C@@H](c3ccc(C#CCc4ccccc4)cc3)[C@H]2C1 | 43
C[C@@H]1CN([C@@H](C)CO)C(=O)c2c(c3ccccc3n2C)-c2ccccc2CO[C@H]1CN(C)Cc1ccc(C(F)(F)F)cc1 | 11
CO[C@H]1CN(C)C(=O)c2cc(NS(=O)(=O)c3ccccc3C)ccc2OC[C@H](C)N(C)C[C@@H]1C | -6
CN(C)C(=O)c1cccc(-c2ccc(C3[C@@H]4CN(S(=O)(=O)c5ccccc5)C[C@H]3N4)cc2)c1 (stereo partly drawn) | -42
COc1cc(OC)c(OC)cc1/C=C/c1ccnc2ccccc12 | -1
O=C(OC1CCOC1=O)c1ccccc1C(=O)c1ccc(Cl)c([N+](=O)[O-])c1 (stereo not drawn) | 78*
COc1ccccc1C(=O)NC1=NCCS1 | -31
OC(COc1ccc(-c2ccccc2)cc1)CN1CCCCC1 (stereo not drawn) | -18
C[C@H](NC(=O)N(C)C[C@@H]1OCc2ccccc2-c2c(n(C)c3ccccc23)C(=O)N([C@H](C)CO)C[C@H]1C)c1ccccc1 | 11
C[C@H](CO)N1C[C@H](C)[C@@H](CN(C)C(=O)Nc2ccccc2C(F)(F)F)OCc2ccccc2-c2ccccc2C1=O | -6[25 µM]
O=C(Nc1cccc(Cl)c1)N[C@H]1CC[C@@H](CCNC(=O)C2CCCC2)O[C@@H]1CO | -1
N#C[C@H]1N[C@H](CO)[C@H]1c1ccc(C#Cc2ccc(F)cc2)cc1 | 4[25 µM]
